Screens from PubChem BioAssay.
KCNQ2 block: inhibitors of rat KCNQ2 potassium channel; O88943; CHO-K1 KCNQ2, FluxOR thallium flux, 20 min; hits give low values; B-score at 10 µM; 310,000 tested, 1.1% active; AID 2156;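 active = fluorescence ratio B-score at most minus 3 library SDs, with starting brightness B-score within 2 library SDs, cut at about -5.5 in these data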
Target sequence (O88943 whole entry, looked up): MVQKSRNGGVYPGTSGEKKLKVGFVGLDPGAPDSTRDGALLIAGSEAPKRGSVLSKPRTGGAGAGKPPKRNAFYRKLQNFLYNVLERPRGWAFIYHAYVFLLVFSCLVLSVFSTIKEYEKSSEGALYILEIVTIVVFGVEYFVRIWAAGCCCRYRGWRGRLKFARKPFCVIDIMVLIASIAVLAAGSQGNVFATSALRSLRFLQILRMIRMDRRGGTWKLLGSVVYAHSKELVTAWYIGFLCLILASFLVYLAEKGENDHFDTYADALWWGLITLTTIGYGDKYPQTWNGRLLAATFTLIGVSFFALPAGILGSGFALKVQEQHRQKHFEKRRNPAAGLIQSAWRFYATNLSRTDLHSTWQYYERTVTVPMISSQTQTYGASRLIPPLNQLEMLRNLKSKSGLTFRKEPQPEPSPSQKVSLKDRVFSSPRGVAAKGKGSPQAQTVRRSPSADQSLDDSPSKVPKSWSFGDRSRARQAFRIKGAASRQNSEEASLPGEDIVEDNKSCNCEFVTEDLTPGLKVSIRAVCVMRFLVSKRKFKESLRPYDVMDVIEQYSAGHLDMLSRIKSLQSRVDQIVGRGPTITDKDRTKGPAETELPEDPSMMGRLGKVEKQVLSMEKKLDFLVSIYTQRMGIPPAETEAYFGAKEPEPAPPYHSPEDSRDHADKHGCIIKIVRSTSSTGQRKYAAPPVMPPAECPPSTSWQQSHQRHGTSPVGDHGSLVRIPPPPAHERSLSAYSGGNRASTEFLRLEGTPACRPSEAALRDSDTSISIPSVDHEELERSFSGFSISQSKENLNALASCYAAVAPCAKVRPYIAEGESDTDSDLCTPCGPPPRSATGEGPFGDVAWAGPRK
KCNQ2 pot: enhances the rat KCNQ2 potassium channel; O88943; CHO-K1 KCNQ2, FluxOR thallium flux fluorescence; hits give high values; B-score at 10 µM; 310,000 tested, 0.54% active; AID 2239;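 active = fluorescence ratio B-score at least 3 SD of library B-scores, with initial fluorescence B-score within 3 of them, cut at about 5.3 in these data; same plate scores as AID 2156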;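 note: B-score of peak minus minimum over baseline fluorescence ratio after K+ and Tl+ stimulus; positive B-score means potentiation of KCNQ2 with more thallium influx and brighter signal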
* hit, by the source's call; i = inactive; nt = not tested or not shown. Compounds with a hit are over-represented: about 1.6% of the library has one in this group of screens.

SMILES	KCNQ2 block	KCNQ2 pot
Cc1cc(Br)c(NC(=O)CN2CCCC2)c(Br)c1	i	nt
Cc1nc(NC(=O)c2cccc(Cl)c2)sc1C(=O)N1CCCCC1	-7.47*	-7.47
COc1ccc(CCNCC(O)COc2ccc(Cl)cc2)cc1OC (centres undefined)	i	1.43
CC(NC=O)c1nc2ccccc2n1CCc1ccccc1 (centres undefined)	i	nt
CC1CCN(S(=O)(=O)c2ccc3c(c2)N(CC(=O)NCCN2C(C)CCCC2C)C(=O)CS3)CC1 (centres undefined)	i	nt
Cc1nc(N2CCN(Cc3ccc4c(c3)OCO4)CC2)nc2c1C(=O)CC(c1ccco1)C2 (centres undefined)	i	nt
Cn1c(=O)[nH]c2ncccc21	i	1.75
Cn1c(N)c(C(=O)COC(=O)[C@@H]2CCCN2S(=O)(=O)c2ccc(Cl)cc2)c(=O)n(C)c1=O	i	3.09
COc1ccc(NC(=O)CCC(=O)OCc2ccc([N+](=O)[O-])cc2)cc1	i	nt
CC1Cc2ccccc2N1C(=S)NC(=O)c1ccc(Cl)cc1Cl (centres undefined)	i	21.1*
Cc1ccccc1CN(c1ccc(C(=O)N2CCN(C)CC2)cc1)S(C)(=O)=O	i	nt
CC(C)(C)SCCNC(=O)COc1ccc(Cl)cc1	i	nt
NS(=O)(=O)c1ccc(N=Nc2ccc(O)c3ncccc23)cc1	i	0.44
O=C(COC(=O)CCNS(=O)(=O)c1ccccc1F)Nc1nnc(-c2ccccc2)o1	i	nt
O=C(N1CCOCCOc2ccccc2OCCOCC1)C(F)(F)F	i	0.34
Cc1ccc(Cl)cc1N1CCN(C(=O)CCCn2c(=O)c3cccn3c3cccnc32)CC1	i	nt
Cc1ccc(C)c(NC(=O)c2ccccc2C(=O)c2ccccc2)c1	-6.01*	-6.01
Cc1ccc(C(C[N+](=O)[O-])n2nc(C)cc2C)cc1 (centres undefined)	-7.43*	-7.43
CC(C)CCn1nnnc1CN1CCN(C(c2ccccc2)c2ccccc2)CC1	-5.73*	-5.73
Cc1nnnn1/C(=C\c1ccccc1)C(=O)OCC(=O)NC1CCCCC1	-5.97*	-5.97
COc1ccc(C2NC3=C(CCCC3)C(C#N)(C#N)C2(C#N)C#N)cc1 (centres undefined)	-5.79*	-5.79
COc1ccccc1C(=O)NCC1(c2ccccc2)CCCC1	i	nt
O=S(=O)(c1cccc(F)c1)N1CCc2sccc2C1c1ccc(OC(F)(F)F)cc1 (centres undefined)	-5.88*	-5.88
Cc1c(N=Cc2cc(Br)cc(Br)c2O)cccc1C(=O)O	i	9.51*
COc1cccc(NC(=O)CN(C)C(=O)Cn2c(=O)oc3ccccc32)c1	i	0.06
SMILES	KCNQ2 block	KCNQ2 pot
O=C(O)c1ccc(Cl)c(S(=O)(=O)Nc2ccccc2Cc2ccccc2)c1	i	nt
O=C1NC2(Nc3ccccc31)C(=O)Nc1ccc(Br)cc12 (centres undefined)	-6.24*	-6.24
Cc1ccc(C)c(NC(=O)Cc2coc3cc4c(cc23)CCC4)c1	i	0.76
CC(NC(=O)NC1CCCCC1)c1ccccc1 (centres undefined)	i	13.5*
Cc1ccc(CNC(=O)c2ccc3c(=O)[nH]c4c(C(=O)NCC5CCCO5)sc(=S)n4c3c2)cc1 (centres undefined)	i	nt
CCOC(=O)N1CC=C2C(C#N)=C(N)C(C#N)(C#N)[C@H](c3cccs3)C2C1 (some centres undefined)	i	nt
CCOC(=O)C1(CC2CC2)CCN(C(=O)c2cccnc2C)CC1	-6.44*	-6.44
Cc1ccc(N2C(=O)c3cccc4c(Oc5ccccc5[N+](=O)[O-])ccc(c34)C2=O)c(C)c1	-6*	-6
COc1ccccc1Nc1cc(C(=O)N2CCc3ccccc3C2)c2ccccc2n1	-6.28*	-6.28
COc1ccccc1C(=O)NCCOc1ccc(C(C)(C)C)cc1	-5.78*	-5.78
CCOc1cc2[nH]c(=S)n(CCOC)c(=O)c2cc1OCC	i	0.16
O=c1nc2n(c3ccc([N+](=O)[O-])cc13)CCCCC2	i	nt
CC(C)C[C@H]1CN=C(Nc2ccccc2)N1CCCC1CCCCC1	-5.64*	-5.64
Cc1cc(NC(=O)CCC(=O)N(c2ccccc2)C(C(=O)NC2CCCC2)c2ccccc2C)no1 (centres undefined)	i	0.03
COc1ccc(CCNC(C(=O)Nc2cc(C)cc(C)c2)c2ccccc2)cc1 (centres undefined)	-8.07*	-8.07
CCOc1ccc(-c2cc(C(=O)NCCCN3CCCC3)c3ccccc3n2)cc1	i	nt
Cc1ccc(OCC(=O)NC2CCCc3ccccc32)c(C)c1 (centres undefined)	i	nt
COc1cc(C(=O)NC(=S)N(C)Cc2ccccc2)cc(OC)c1OC	i	nt
COc1ccc(Cl)cc1/C=N/NC(=O)c1c(-c2ccccc2)noc1C	-6.17*	-6.17
O=S(=O)(O)c1ccc(N=Nc2ccccc2)cc1	i	0.12
CCCN1C(=O)/C(=C/c2ccc(C)o2)SC1=Nc1ccc(OC)cc1	i	nt
Cc1cc(C(=O)Nc2ccon2)ccc1[N+](=O)[O-]	i	nt
CN1/C(=C\C(=O)COC(=O)c2ccc(O)cc2)C(C)(C)c2ccccc21	-6.21*	-6.21
COc1ccc(CNS(=O)(=O)c2c(C)[nH]c(C)c2C(=O)N2CCCC2)cc1	i	nt
Cc1cc(/C=N\NC(=O)CC(=O)NC2CCCCC2)c(C)n1-c1cccc(Cl)c1Cl	i	4.7
SMILES	KCNQ2 block	KCNQ2 pot
NC(=O)NC(=O)COC(=O)c1ccc(OC(F)F)cc1	i	1.45
Cc1ccc(COCC(CC(C)C)N2CCN(C(=O)c3cccc(C(F)(F)F)c3)CCC2=O)cc1 (centres undefined)	i	nt
Cc1cc(NC(=O)CN(C)C)c([N+](=O)[O-])cc1C	i	nt
O=C(NCC1CCCO1)c1ccc(CNS(=O)(=O)c2cccc(Cl)c2)cc1 (centres undefined)	i	1.27
Cc1cccc(C(=O)N2CCCC(N3CCN(c4cccc(Cl)c4)CC3)C2)n1 (centres undefined)	i	0.04
O=C(O)CSc1nnc(CNc2ccc(F)cc2)n1-c1ccccc1	i	0.62
COc1ccc(/C=N/N2CCN(c3ccc(Cl)cc3)CC2)cc1O	i	nt
C=CCc1ccc(OCCn2cccc2C=O)c(OC)c1	i	7.61*
COc1ccc(/C(=C/Nc2cccc(Br)c2)C(C)=O)cc1OC	i	nt
c1ccc(C(c2nnnn2Cc2ccco2)N2CCN(c3nc4ccccc4s3)CC2)cc1 (centres undefined)	i	nt
CC#C[C@]1(O)CC[C@H]2[C@@H]3CCC4=CC(=O)CCC4=C3[C@@H](c3ccc(N(C)C)cc3)C[C@@]21C	-5.92*	-5.92
CC(C#Cc1c([C@@H](C)Oc2ccccc2)nnn1Cc1ccccc1)Oc1ccccc1 (some centres undefined)	-6.34*	-6.34
O=C(NCC(c1cccs1)N1CCOCC1)c1ccccc1NS(=O)(=O)c1cc([N+](=O)[O-])ccc1Cl (centres undefined)	i	nt
COc1ccc(C(=O)N2CCC(C(=O)O)CC2)c2ccccc12	i	1.53
O=C(Nc1ccc2ccccc2c1)C(c1ccccc1)C1CCCC1 (centres undefined)	-5.7*	-5.7
CCC[C@@H](CNC)NC[C@H](Cc1ccccc1)NCCCCc1ccccc1	-6*	-6
COc1ccc(S(=O)(=O)n2ccnc2C)c(C)c1C	i	nt
CC(C)c1ccc(COc2ccc(C(=O)N3CCOCC3)cc2)cc1	i	nt
COc1ccc(N2CCN(C(=O)c3cn(CC4CCCCC4)nn3)CC2)cc1	i	1.05
CCOc1ccc(CCNC(=O)C2CCCN(S(=O)(=O)N3CCOCC3)C2)cc1OCC (centres undefined)	i	0.03
O=C(COC(=O)c1ccc(Cl)c(S(=O)(=O)NCc2ccccc2)c1)NCC1CCCO1 (centres undefined)	i	0.85
O=C(/C=C/c1ccccc1)N(c1ccccn1)C1CCCCC1	i	nt
CCOc1ccccc1NC(=O)C(OC(=O)c1cc(C)oc1C)c1ccccc1 (centres undefined)	-5.82*	-5.82
O=C(CN(Cc1ccccc1F)S(=O)(=O)c1ccc(Cl)cc1)NCCC1=CCCCC1	i	nt
Cc1ccc(NC2CCCN(C(=O)c3ccoc3C)C2)cc1C (centres undefined)	i	nt
